This is one part of the list. Inconclusive results are not listed. Active and inactive are the calls of the source. Calls come from the whole dose curve.
Target: Thyroid hormone receptor beta (Homo sapiens) (UniProt P10828)
Assay: Protein Interaction Secondary Assay for Inhibitors of the Interaction of Thyroid Hormone Receptor and Steroid Receptor Coregulator 2, Alpha Screen
Conditions: AlphaScreen TRb LBD-SRC2 peptide binding, luminescence
From the text: NIH Molecular Libraries Probe Production Network [MLPCN] NIH Chemical Genomics Center [NCGC] MLPCN Grant: DK058080 Assay Provider: R. Kip Guy, St. Jude Children's Research Hospital NCGC Assay Overview: Thyroid receptor (TR) regulates many homeostatic processes including basal metabolism, cardiovascular function, body weight, and lipid trafficking. TR modulators are potential therapeutics for obesity and hyperlipidemias but current thyroid analogs have undesirable side effects, particularly cardiac stimulation. To confirm that inhibitors specifically prevent the interaction of TR with the steroid receptor coregulator 2 (SRC2), an orthogonal TR-SRC2 interaction assay using Alpha Screen (PerkinElmer) was employed. […] Small molecule inhibitors that block the interaction of TR and SRC2 are detected by a decrease in chemiluminescence.
NCGC Assay Protocol Summary: Fifteen uL/well of 100 nM TRb and 100 nM SRC2-2-peg2-biotin in buffer (25 mM HEPES, 100 mM NaCl, 1 mM DTT, 0.1% BSA, 0.01% NP-40) was dispensed into white 384 well Optiplates (PerkinElmer). […] After 30 min incubation, 5 uL of streptavidin donor beads were added and after 90 min incubation, the plates were read by an Envision (Perkin Elmer) to detect luminescence of the donor and acceptor bead interaction (680 nm excitation and 520-620 nm emission).

Sequence of Thyroid hormone receptor beta (Homo sapiens) (P10828 whole entry, looked up): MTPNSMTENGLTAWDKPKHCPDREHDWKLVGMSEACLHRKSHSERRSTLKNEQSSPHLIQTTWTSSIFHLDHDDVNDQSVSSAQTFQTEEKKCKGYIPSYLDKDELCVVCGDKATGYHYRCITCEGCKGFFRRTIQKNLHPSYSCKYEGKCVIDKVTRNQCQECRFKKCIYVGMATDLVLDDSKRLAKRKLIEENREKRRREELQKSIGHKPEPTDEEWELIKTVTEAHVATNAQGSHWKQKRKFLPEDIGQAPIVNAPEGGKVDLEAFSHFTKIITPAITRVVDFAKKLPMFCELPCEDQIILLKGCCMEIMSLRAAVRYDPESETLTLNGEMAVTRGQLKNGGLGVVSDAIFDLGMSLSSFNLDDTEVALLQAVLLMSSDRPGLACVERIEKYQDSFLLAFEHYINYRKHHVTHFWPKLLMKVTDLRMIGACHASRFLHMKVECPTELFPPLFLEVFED

Row | Compound | outcome
1 | O=C(COC(=O)c1cccc([N+](=O)[O-])c1)NC1C2CC3CC(C2)CC1C3 (stereo unspecified) | inactive

Source: PubChem BioAssay AID2444 (National Center for Advancing Translational Sciences (NCATS), 2010)
